Experiment [1] in a line: qHTS assay to identify small molecule agonists of the RXR signaling pathway - cell viability counter screen (AID 1159529). Note: nearly all actives have a fitted effect of over 50% in size. Note: potency is the fitted concentration of half-maximal effect. The procedure, abridged:
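RXR-alpha-UAS-bla HEK 293T cells in medium with 2% charcoal-stripped FBS were pre-incubated 5 hr, then compound-treated 16 hr at 37 C. Viability was read by CellTiter-Glo luminescence in the same wells as the beta-lactamase assay, with tetraoctyl ammonium bromide as positive control.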
A general note: qHTS replaces the single test concentration by a dilution series.

The nature of experiment [2]: qHTS assay to identify small molecule antagonists of the retinoid acid receptor (RAR) signaling pathway - cell viability counter screen (AID 1159551). Note: nearly all actives have a fitted effect of over 35% in size. Note: potency is the fitted concentration of half-maximal effect. The procedure, abridged: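 Cytotoxicity counter screen: ATP content quantified by CellTiter-Glo luminescence in C3RL4 cells treated 6 hr at 37 C with compound and retinol (1 uM final). Cells plated at 1,000/well and cultured overnight before dosing.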

A short description of experiment [3]: qHTS assay to identify small molecule antagonists of the retinoic acid receptor (RAR) signaling pathway (AID 1159552; note: nearly all actives have a fitted effect of over 50% in size; note: potency is the fitted concentration of half-maximal effect). The procedure, abridged: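 Retinol signaling pathway inhibitors screened in C3RL4 RARE-luciferase reporter cells seeded overnight at 37 C, then compounds added with 1 uM (final) retinol as pathway substrate. After 6 hr at 37 C, luciferase luminescence read after 30 min at room temperature.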

Experiment [4] is described as follows: qHTS assay to identify small molecule agonists of the retinoic acid receptor (RAR) signaling pathway (AID 1159553). Note: potency is the fitted concentration of half-maximal effect. As to conditions: C3RL4 RARE luciferase reporter, agonist, 6 h; activation: at 73.3 µM (top of the series) unless noted. The procedure, abridged: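 Luminescence was measured 30 min after luciferase reagent addition at room temperature. Before that, C3RL4 reporter cells (1,000 per well, plated overnight) were treated with compound for 6 hr at 37 C and 5% CO2.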

Experiment [5] is described as follows: qHTS assay to identify small molecule antagonists of the estrogen related receptor (ERR) signaling pathway from Tox21 library - cell viability counter screen (AID 1224834). Note: nearly all actives have a fitted effect of over 30% in size. Put shortly: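 CellTiter-Fluor fluorescence, read after 30 min at 37 C, measures viability of ERR cells. Cells plated at 2,000/well and incubated 6 h before pin-tool compound addition, then exposed 17.5 hours at 37 C.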

Experiment [6] addresses Luciferin 4-monooxygenase (Photinus pyralis) (UniProt P08659). Kind of experiment: qHTS assay to identify small molecule inhibitors of firefly luciferase (AID 1224835). Note: nearly all actives have a fitted effect of over 25% in size. Note: potency is the fitted concentration of half-maximal effect. Put shortly: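 Quantitative HTS format; KM concentrations of both substrates. Purified P. pyralis FLuc activity quantified from luminescence images.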
A short description of experiment [7]: qHTS assay to identify small molecule agonists of the constitutive androstane receptor (CAR) signaling pathway - cell viability counter screen (AID 1224836). Note: nearly all actives have a fitted effect of over 45% in size. The procedure, abridged: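 HepG2 cells stably carrying hCAR and a CYP2B6-2.2kb reporter; 15-concentration compounds plus PK11195 (final 0.75 uM), 23 hr at 37 C/5% CO2. Viability read by CellTiter-Fluor fluorescence.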

Experiment [8] is described as follows: qHTS assay to identify small molecule antagonists of the constitutive androstane receptor (CAR) signaling pathway - cell viability counter screen (AID 1224837). Note: nearly all actives have a fitted effect of over 45% in size. Put shortly:
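Cytotoxicity counter-screen: CellTiter-Fluor fluorescence after 23 h compound exposure (15-point qHTS) in double-stable HepG2-CYP2B6-hCAR cells, with 50 nM CITCO added.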

The target in experiment [9] is Nuclear receptor subfamily 1 group I member 3 (Homo sapiens) (UniProt Q14994). As to the kind of experiment: qHTS assay to identify small molecule antagonists of the constitutive androstane receptor (CAR) signaling pathway (AID 1224838).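 Note: HepG2 cells stably expressing hCAR with CYP2B6 luciferase reporter stimulated by CITCO; nearly all actives have a fitted effect of over 40% in size.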 The procedure, abridged:
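Antagonism measured as luciferase signal (ONE-Glo, 30 min, room temperature) in CAR-stimulated cells: HepG2-CYP2B6-hCAR double-stable line exposed 24 hr at 37 C to compound in a 15-point series plus 50 nM CITCO.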

Experiment [10] shares this target. Kind of experiment: qHTS assay to identify small molecule agonists of the constitutive androstane receptor (CAR) signaling pathway (AID 1224839). Note: nearly all actives have a fitted effect of over 15% in size. Note: potency is the fitted concentration of half-maximal effect. The procedure, abridged:
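HepG2 cells stably co-transfected with hCAR and a CYP2B6-2.2kb luciferase reporter; compounds at 15 concentrations with 0.75 uM PK11195 present. After 24 hr at 37 C, luciferase read by ONE-Glo luminescence.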

Experiment [11] in a line: qHTS assay to identify small molecule antagonists of the estrogen related receptor signaling pathway with the pleiotropic PPARgamma coactivator (PGC) from Tox21 10K library - cell viability counter screen (AID 1224840; active = well fitted cell-killing curve with a large enough effect in the repeat runs, not every such curve was filed as active; note: nearly all actives have a fitted effect of over 40% in size). The procedure, abridged: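 Counter-screen for cytotoxicity: after 17.5 h compound exposure at 37 C, CellTiter-Fluor reagent added to PGC/ERR cells for 30 min and fluorescence read. Cells were seeded at 2,000 per well 6 h before dosing.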

Experiment [12] in a line: qHTS assay to identify small molecule antagonists of the estrogen related receptor signaling pathway with the pleiotropic PPARgamma coactivator (PGC) from Tox21 10K library (AID 1224841; call rule not given here; note: actives are mostly falling curves and most rising ones were filed inactive; nearly all actives have a fitted effect of over 50% in size; note: potency is the fitted concentration of half-maximal effect). The procedure, abridged: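 Luminescence (One-Glo, 30 min at room temperature) after 18 h compound treatment at 37 C of PGC/ERR reporter cells plated at 2,000 cells/well and settled 6 h beforehand.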

A short description of experiment [13]: qHTS assay to identify small molecule agonists of the estrogen related receptor signaling pathway with the pleiotropic PPARgamma coactivator (PGC) from Tox21 10K library (AID 1224842). Note: nearly all actives have a fitted effect of over 15% in size. The procedure, abridged: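 PGC/ERR reporter cells (NTP line) were seeded 2,000 per well, rested 6 h at 37 C/5% CO2, then pin-dosed with compounds in DMSO for 18 h at 37 C; luciferase read by One-Glo luminescence after 30 min at room temperature.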

The nature of experiment [14]: qHTS assay to identify small molecule antagonists of the estrogen related receptor (ERR) signaling pathway - cell viability counter screen (AID 1224818). The procedure, abridged: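 Cytotoxicity counter screen: fluorescence from CellTiter-Fluor, added after 17.5 h compound exposure at 37 C and read 30 min later. ERR cell line seeded at 2,000 cells/well, preincubated 6 h before dosing.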

Experiment [15] can be described thus: qHTS assay to identify small molecule antagonists of the estrogen related receptor signaling pathway with the pleiotropic PPARgamma coactivator (PGC) cell viability counter screen (AID 1224822). Put shortly: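 Viability counter-screen read by fluorescence intensity after 30 min with CellTiter-Fluor at 37 C; PGC/ERR reporter cells were exposed to compounds for 17.5 h at 37 C following a 6 h preincubation.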

The target of experiment [16] is Thyrotropin receptor (Homo sapiens) (UniProt P16473). As to the kind of experiment: qHTS assay to identify small molecule agonists of the thyroid stimulating hormone receptor (TSHR) signaling pathway (AID 1224843; calls by dose curve; note: nearly all actives have a fitted effect of over 45% in size). Put shortly: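 Compounds are titrated over 15 concentrations, in triplicate, onto TSHR-HEK293 cells seeded at 800/well. Plates sit 30 min at room temperature before cAMP-d2 and anti-cAMP cryptate are added; signal is read after a further hour.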
Thyrotropin receptor (Homo sapiens), sequence (P16473 whole entry, looked up): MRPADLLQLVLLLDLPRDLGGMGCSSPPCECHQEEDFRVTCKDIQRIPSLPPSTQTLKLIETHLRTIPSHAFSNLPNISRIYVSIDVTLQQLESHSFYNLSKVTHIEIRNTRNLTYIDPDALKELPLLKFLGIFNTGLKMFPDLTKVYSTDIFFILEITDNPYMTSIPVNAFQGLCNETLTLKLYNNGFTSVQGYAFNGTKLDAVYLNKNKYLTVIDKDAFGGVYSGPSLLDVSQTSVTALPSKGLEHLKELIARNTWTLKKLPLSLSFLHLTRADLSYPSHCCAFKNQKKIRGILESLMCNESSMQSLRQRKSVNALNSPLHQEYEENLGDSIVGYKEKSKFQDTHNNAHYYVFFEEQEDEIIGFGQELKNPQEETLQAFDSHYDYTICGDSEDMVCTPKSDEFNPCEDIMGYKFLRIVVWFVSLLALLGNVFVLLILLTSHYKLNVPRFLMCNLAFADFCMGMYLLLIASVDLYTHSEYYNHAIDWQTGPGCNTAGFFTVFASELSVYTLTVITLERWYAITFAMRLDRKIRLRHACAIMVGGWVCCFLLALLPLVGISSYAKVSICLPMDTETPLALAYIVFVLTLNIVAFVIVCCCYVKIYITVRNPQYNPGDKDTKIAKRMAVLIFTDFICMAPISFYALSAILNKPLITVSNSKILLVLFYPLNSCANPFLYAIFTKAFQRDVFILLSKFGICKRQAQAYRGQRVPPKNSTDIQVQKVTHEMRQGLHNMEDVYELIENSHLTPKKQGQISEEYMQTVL

Several values for one entry are separate records, joined by “and”; a condition that tells them apart may be missing. Identical values can stand only once. Results filed as inconclusive are left out. A structure can be active in one record and inactive in another. Activity calls are given as the source filed them. Unless noted, calls come from the whole dose curve; as a rule, active = well fitted curve in the direction sought with a large enough effect in the repeat runs; inconclusive = weak or mixed curves; inactive = no such curve, though single readings can be large; an effect the other way counts as inactive or inconclusive.

Luciferin 4-monooxygenase (Photinus pyralis), sequence (P08659 whole entry, looked up): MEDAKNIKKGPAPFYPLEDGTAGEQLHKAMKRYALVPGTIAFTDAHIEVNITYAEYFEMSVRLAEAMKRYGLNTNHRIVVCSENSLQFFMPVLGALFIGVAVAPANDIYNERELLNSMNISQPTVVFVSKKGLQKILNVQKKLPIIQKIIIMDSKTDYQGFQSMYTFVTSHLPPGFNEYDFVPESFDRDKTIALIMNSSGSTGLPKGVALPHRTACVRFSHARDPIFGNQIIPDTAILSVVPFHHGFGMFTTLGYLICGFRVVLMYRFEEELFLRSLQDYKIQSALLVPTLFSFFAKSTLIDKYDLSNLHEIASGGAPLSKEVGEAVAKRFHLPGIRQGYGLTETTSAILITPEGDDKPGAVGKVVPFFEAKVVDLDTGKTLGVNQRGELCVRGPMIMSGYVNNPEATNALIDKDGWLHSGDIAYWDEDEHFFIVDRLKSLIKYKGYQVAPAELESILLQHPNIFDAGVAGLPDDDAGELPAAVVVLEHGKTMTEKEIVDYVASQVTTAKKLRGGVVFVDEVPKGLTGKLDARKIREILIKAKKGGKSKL
Nuclear receptor subfamily 1 group I member 3 (Homo sapiens), sequence (Q14994 whole entry, looked up): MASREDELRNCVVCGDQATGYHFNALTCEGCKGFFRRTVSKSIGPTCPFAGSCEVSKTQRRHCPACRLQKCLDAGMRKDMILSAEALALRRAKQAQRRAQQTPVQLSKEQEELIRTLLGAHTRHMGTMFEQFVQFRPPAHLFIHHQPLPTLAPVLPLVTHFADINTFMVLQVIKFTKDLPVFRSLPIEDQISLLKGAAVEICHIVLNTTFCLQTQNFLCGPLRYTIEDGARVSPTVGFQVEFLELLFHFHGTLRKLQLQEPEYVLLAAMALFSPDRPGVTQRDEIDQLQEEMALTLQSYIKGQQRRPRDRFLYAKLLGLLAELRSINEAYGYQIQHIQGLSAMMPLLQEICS

As to `CCCCOC(=O)COC(=O)c1ccccc1C(=O)OCCCC`, the Potency entry in experiment [1], in experiment [2], in experiment [3], in experiment [4], in [5] and in [7] was “inactive” throughout. For the same compound, the Potency result in experiment [8], in experiment [9], in experiment [10], in experiment [11] and in experiment [12] was “inactive” in each case. For the same compound, the Potency in [6] is 12.6 µM (active) and 35.6 µM (active).
`Cn1c(-c2ccccc2)cc(-c2ccccc2)[n+]1C`: the Potency result in [1], in experiment [2], in experiment [3], in [4], in [5] and in experiment [6] was “inactive” in each case. For the same compound, the Potency result in experiment [7], in experiment [8], in experiment [9], in [10] and in [11] was “inactive” each time. Besides, the Potency in experiment [12] is 8.62 µM (active) and 27.3 µM (active).
For the compound `CC(O)CN(CC(C)O)CC(C)O` (stereo not given), the Potency entry in experiment [1], in [2], in [3], in [4], in experiment [5] and in [6] was “inactive” throughout. In addition, the Potency result in experiment [7], in experiment [8], in experiment [9], in [10] and in experiment [11] was “inactive” in each case.
On to `CC1(C)C(C(=O)OC(C#N)c2cccc(Oc3ccccc3)c2)C1(C)C` (stereo not given), for which the Potency result in experiment [1], in experiment [2], in experiment [3], in [4], in experiment [5] and in experiment [6] was “inactive” each time. The Potency result in [7], in experiment [8], in experiment [9], in experiment [11] and in experiment [13] was “inactive” in each case. Besides, the Potency was 12.3 µM (active) and 24.3 µM (active) in experiment [10]; 27.5 µM (active) in [12].
For `Oc1ccc(Cl)cc1Cc1ccccc1`, the Potency in experiment [1] is 49 µM (active) and 24.8 µM (active); in [2], 55.1 µM (active) and inactive; in experiment [3] it was 27.6 µM (active) and inactive; in [10] it was 31 µM (active) and inactive. Also, the Potency entry in [4], in experiment [15], in [6], in experiment [7], in experiment [8] and in [9] was “inactive” throughout. Besides, the Potency result in [11] and in experiment [16] was “inactive” in each case. For the same compound, in experiment [14], the call was inactive.
`CSc1nc(NC(C)C)nc(NC(C)C)n1`: the Potency entry in experiment [1], in [2], in experiment [3], in [4], in [5] and in [6] was “inactive” throughout. Also, the Potency result in experiment [7], in experiment [8], in experiment [9], in experiment [11] and in experiment [12] was “inactive” in each case.
On to `Clc1ccccc1-c1nnc(-c2ccccc2Cl)nn1`, for which the Potency entry in experiment [1], in [2], in [3], in experiment [5], in [7] and in [8] was “inactive” each time. The Potency entry in experiment [9] and in experiment [11] was “inactive” each time. In addition, the Potency in experiment [4] was 6.8 µM (active); in experiment [6], 1.4 µM (active) and 708 nM (active); in experiment [10], 30.4 µM (active) and 9.66 µM (active).
For `ClC(Cl)(Cl)Br`, the Potency result in experiment [1], in experiment [2], in [3], in experiment [4], in experiment [5] and in experiment [6] was “inactive” each time. The Potency entry in experiment [7], in experiment [8], in experiment [9], in experiment [10], in [11] and in experiment [16] was “inactive” throughout.
